Measured values published in PubChem BioAssay (NCATS).
Results filed as inconclusive are left out. Where a call stands in place of a potency, no number is given. The source made the active and inactive calls. Unless noted, calls follow the shape of the full dose curve.

Legend:
[1] = biological target: Estrogen receptor (Homo sapiens) (UniProt P03372); experiment: qHTS assay for small molecule antagonists of estrogen receptor alpha signaling (AID 588513; active = well fitted curve in the direction sought with a large enough effect in the signal ratio, with a control signal flat, not every such curve was filed as active; the % refers to the signal ratio)
Outline: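 Antagonist mode: inhibition of 0.5 nM 17-beta-estradiol-driven beta-lactamase reporter in HEK 293 ER-alpha-UAS-bla cells, 18 h at 37C, CCF4 readout after 2 h at RT. Normalised to estradiol and DMSO; titration fitted to Hill.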

[2] = biological target: Androgen receptor (Homo sapiens) (UniProt P10275); experiment: qHTS assay for small molecule agonists of androgen receptor signaling (AID 588515; active = well fitted curve in the direction sought with a large enough effect in the signal ratio, with a control signal flat; the % refers to the signal ratio); settings: AR-UAS-bla HEK293, beta-lactamase ratio, agonist 16 h; stronger effect = higher value
Outline: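 Stimulation of an AR-responsive β-lactamase reporter in GripTite HEK293 cells was measured after 16 h compound exposure at 37 °C, via CCF4 fluorescence after 2 h RT. EC50 from Hill fits, normalized to R1881 at 30 nM.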

[3] = biological target: Androgen receptor (Homo sapiens) (UniProt P10275); experiment: qHTS assay for small molecule antagonists of androgen receptor signaling (AID 588516; active = well fitted curve in the direction sought with a large enough effect in the signal ratio, with a control signal flat, not every such curve was filed as active; the % refers to the signal ratio)
Outline: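 Antagonist mode: inhibition of R1881-stimulated (10 nM final) bla reporter in GeneBLAzer AR HEK 293 cells, 16 h at 37C, compounds titrated. IC50 and efficacy from Hill-equation fits of 405/460–530 nm FRET ratios.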

[4] = biological target: Bile acid receptor (Homo sapiens) (UniProt Q96RI1); experiment: qHTS assay for small molecule antagonists of farnesoid X receptor signaling (AID 588526)
Outline: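 Antagonist mode: titrated compounds tested against chenodeoxycholic acid stimulation (normalized to 50 uM CDCA and DMSO) in GeneBLAzer HEK293T cells for 16 h. Beta-lactamase read by CCF4 fluorescence; IC50 from Hill fits.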

[5] = biological target: Bile acid receptor (Homo sapiens) (UniProt Q96RI1); experiment: qHTS assay for small molecule agonists of farnesoid X receptor signaling (AID 588527); settings: HEK293T FXR-UAS-bla, beta-lactamase ratio, 16 h; activation: stronger effect = higher value; also: series mostly up to about 77 µM
Outline: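 Quantitative HTS used FXR-UAS-bla HEK293T cells with 16 h compound incubation at 37 C. EC50 values came from concentration-response curves normalized to chenodeoxycholic acid.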

[6] = biological target: Glucocorticoid receptor (Homo sapiens) (UniProt P04150); experiment: qHTS assay for small molecule agonists of glucocorticoid receptor signaling (AID 588532; active = well fitted curve in the direction sought with a large enough effect in the signal ratio, with a control signal flat; the % refers to the signal ratio); settings: HeLa MMTV-bla, beta-lactamase ratio, agonist, 18 h; stronger effect = higher value; percent of dexamethasone control, DMSO zero
Outline: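 HeLa GRE-bla reporter cells; 18 h compound exposure at 37 C; 2 h CCF4 loading at room temperature; fluorescence at 460 and 530 nm; EC50 by Hill equation.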

[7] = biological target: Glucocorticoid receptor (Homo sapiens) (UniProt P04150); experiment: qHTS assay for small molecule antagonists of glucocorticoid receptor signaling (AID 588533; active = well fitted inhibition curve with a large enough effect in the signal ratio, with a control signal flat, not every such curve was filed as active; the % refers to the signal ratio;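 also: cells stimulated with 2 nM dexamethasone as agonist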)
Outline: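 Antagonist-mode qHTS: compound titrations added to GRE-bla HeLa cells, then dexamethasone 2 nM final; 18 h, 37 C. CCF4 FRET fluorescence normalized to dexamethasone and DMSO; IC50 from Hill fit.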

[8] = biological target: Peroxisome proliferator-activated receptor delta (Homo sapiens) (UniProt Q03181); experiment: qHTS assay for small molecule agonists of peroxisome proliferator-activated receptor delta signaling (AID 588534)
Outline: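 Titration series tested in agonist mode on beta-lactamase reporter cells; 18 hrs at 37 C after a 5 hr pre-incubation. Readout: CCF4 fluorescence, 2 hrs RT. Hill equation gives EC50 and maximal response.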

[9] = qHTS assay for small molecule antagonists of peroxisome proliferator-activated receptor delta signaling (AID 588535; active = well fitted inhibition curve with a large enough effect in the signal ratio, with a control signal flat, not every such curve was filed as active; the % refers to the signal ratio;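 as to max response: cells co-treated with a PPAR-delta agonist as stimulator during compound exposure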); settings: HEK293T PPARd-UAS-bla, beta-lactamase FRET ratio, 18 h; 460 nm channel
Outline: (§1)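 Beta-lactamase reporter read-out (405 nm excitation, 460/530 nm emission) after CCF4 loading for 2 hrs at RT. HEK293T PPAR-delta-UAS-bla cells, 2% charcoal/dextran FBS, compounds for 18 hrs at 37 C. Hill fit gave IC50 and efficacy.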

[10] = biological target: Peroxisome proliferator-activated receptor delta (Homo sapiens) (UniProt Q03181); experiment: as above
Outline: as §1

[11] = biological target: Peroxisome proliferator-activated receptor gamma (Homo sapiens) (UniProt P37231); experiment: qHTS assay for small molecule agonists of peroxisome proliferator-activated receptor gamma signaling (AID 588536; active = well fitted curve in the direction sought with a large enough effect in the signal ratio, with a control signal flat, not every such curve was filed as active; the % refers to the signal ratio)
Outline: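 Using GeneBLAzer HEK293 cells, response was quantified by CCF4 fluorescence and normalized between basal DMSO (0%) and rosiglitazone 2 uM (100%); curves yielded half-maximal stimulation concentration and efficacy.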

[12] = qHTS assay for small molecule agonists of retinoid X receptor alpha signaling (AID 588544); settings: HEK293T RXRa-UAS-bla, beta-lactamase reporter, 18 h; 530 nm emission
[13] = biological target: Retinoic acid receptor RXR-alpha (Homo sapiens) (UniProt P19793); experiment: as above
[14] = biological target: Thyroid hormone receptor beta (Homo sapiens) (UniProt P10828); experiment: qHTS assay for small molecule agonists of thyroid hormone receptor beta signaling (AID 588545)
Outline: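 HEK 293 TR-UAS-bla; agonist mode; 18 hrs, 37 C; CCF4, ex 405/em 460 and 530 nm; norm. T3 10 nM = 100%, DMSO = 0%; Hill fit → EC50, efficacy.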

[15] = qHTS assay for small molecule antagonists of retinoid X receptor alpha signaling (AID 588546; active = well fitted inhibition curve with a large enough effect in the signal ratio, with a control signal flat, not every such curve was filed as active; the % refers to the signal ratio;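 also: cells stimulated with 9-cis-retinoic acid as agonist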); settings: HEK293T RXRa-UAS-bla, beta-lactamase ratio, antagonist mode; measured here: W530 green channel, cytotoxicity proxy
Outline: (§2)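 Beta-lactamase reporter inhibition, read as CCF4 fluorescence ratio (ex 405, em 460/530 nm) after 2 h at RT. HEK293T UAS-bla cells, 2500/well, were stimulated with 9-cis-RA at 500 or 100 nM final alongside test compound for 18 h at 37 C.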

[16] = biological target: Retinoic acid receptor RXR-alpha (Homo sapiens) (UniProt P19793); experiment: as above; settings: HEK293T RXRa-UAS-bla, beta-lactamase ratio, antagonist mode
Outline: as §2

[17] = biological target: Thyroid hormone receptor beta (Homo sapiens) (UniProt P10828); experiment: qHTS assay for small molecule antagonists of thyroid hormone receptor beta signaling (AID 588547; active = well fitted inhibition curve with a large enough effect in the signal ratio, with a control signal flat, not every such curve was filed as active; the % refers to the signal ratio;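 also: cells stimulated with 0.4 nM T3 agonist during compound exposure; series mostly up to about 77 µM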); settings: TR-UAS-bla HEK293, beta-lactamase ratio, antagonist mode, 18 h
Outline: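 TR-UAS-bla GripTite HEK293 cells in 2% charcoal/dextran FBS medium; compounds 0.59 nM to 92 uM with T3 at 0.4nM final, 18 h at 37 C. Beta-lactamase read by CCF4 fluorescence (460/530 nm); Hill fits gave IC50 and efficacy.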

[18] = qHTS assay for small molecule agonists of the antioxidant response element (ARE) signaling pathway (AID 651741; active = well fitted activation curve with a large enough effect in the signal ratio; the % refers to the signal ratio)
Outline: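 HepG2 ARE-bla reporter cells, 2,000/well; 5 h settle at 37 C/5% CO2; compound pin transfer (23 nL, DMSO); 16 h at 37 C; LiveBLAzer B/G FRET substrate, 2 h RT; fluorescence intensity read.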

[19] = qHTS assay for small molecule activators of the nuclear factor-kappa B (NF-kB) signaling pathway (AID 651749; active = well fitted activation curve with a large enough effect in the signal ratio; the % refers to the signal ratio; also: series mostly up to about 77 µM); settings: NF-kB-bla ME-180 cells, beta-lactamase FRET ratio, 16 h; activation: stronger effect = higher value
Outline: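 NF-kB-bla ME-180 cells, 2,000/well; 23 nL compound or DMSO pinned; 16 hr, 37C/5% CO2; beta-lactamase FRET read-out.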

[20] = biological target: Peroxisome proliferator-activated receptor alpha (Homo sapiens) (UniProt Q07869); experiment: qHTS assay for small molecule agonists of the peroxisome proliferator-activated receptor alpha (PPARalpha) signaling pathway (AID 651778; active = well fitted curve in the direction sought with a large enough effect; an effect the other way counts as inactive or inconclusive); settings: PathHunter PPARalpha complementation, chemiluminescence, 6 h; stronger effect = higher value
Outline: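 Enzyme-fragment complementation assay in which ligand-bound PPARalpha translocates and forms an active enzyme that generates chemiluminescence. Cells were plated overnight, exposed to compound for 6 hr at 37 C, and then given detection reagent for 60 min at room temperature.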

[21] = qHTS assay for small molecule agonists of the antioxidant response element (ARE) signaling pathway measured by Nrf2-dependant transcriptional activity (AID 720636; active = well fitted curve in the direction sought with a large enough effect in the repeat runs; an effect the other way counts as inactive or inconclusive)
Outline: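 Quantitative HTS format in HepG2 cells stably expressing an ARE-luciferase reporter; 16 hr compound treatment at 37 C, luciferase signal detected with ONE-Glo.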

[22] = qHTS assay for small molecule agonists of the antioxidant response element (ARE) signaling pathway measured by Nrf2-dependant transcriptional activity - cell viability counter screen (AID 720653; active = well fitted curve in the direction sought with a large enough effect in the repeat runs; an effect the other way counts as inactive or inconclusive); settings: ARE-bla HepG2 viability, CellTiter-Glo ATP luminescence, 16 h; max response: stronger effect = lower value
Outline: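 ARE-bla HepG2 cells treated with compounds for 16 h at 37C; this counter screen measures viability as intracellular ATP by CellTiter-Glo luminescence after 30 min at room temperature.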

[23] = qHTS assay for cell viability of HEK293 cells (AID 743288; active = well fitted curve in the direction sought with a large enough effect; an effect the other way counts as inactive or inconclusive; also: nearly all actives have a fitted effect of over 50% in size); settings: ATP luminescence (CellTiter-Glo), 18 h; max response: stronger effect = lower value
Outline: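 Readout is luciferase-coupled ATP content (CellTiter-Glo luminescence, 30 min room temperature) as a measure of metabolically competent cells. Parental HEK293 cells were plated 5 h or more before compound addition, then treated 18 h at 37 C.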

[24] = qHTS assay for cell viability of the p53RE-bla HCT-116 cell line (AID 743292; active = well fitted curve in the direction sought with a large enough effect; an effect the other way counts as inactive or inconclusive; also: nearly all actives have a fitted effect of over 55% in size)
Outline: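 Viability of compound-treated p53RE-bla HCT-116 cells is taken from ATP-dependent luciferase luminescence. Treatment lasts 16 h at 37 C after a 5 h settling period; detection follows 30 min at room temperature.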

[25] = qHTS for Inhibitors of the Functional Ribonucleoprotein Complex (vRNP) of Lassa (LASV) Arenavirus: LASV Primary Screen - GLuc reporter signal (AID 1347082; calls by dose curve; tested in HEK293 reporter line; also: series mostly up to about 57 µM; nearly all actives have a fitted effect of over 60% in size)
[26] = qHTS for Inhibitors of the Functional Ribonucleoprotein Complex (vRNP) of Lassa (LASV) Arenavirus: Viability assay - alamar blue signal for LASV Primary Screen (AID 1347083; calls by dose curve; tested in HEK293 reporter line; also: series mostly up to about 57 µM; nearly all actives have a fitted effect of over 80% in size)
[27] = biological target: Nuclear receptor subfamily 1 group I member 2 (Rattus norvegicus) (UniProt Q9R1A7); experiment: qHTS assay for small molecule activators of the rat pregnane X receptor (rPXR) signaling pathway (AID 651751; call rule not given here); settings: rPXR reporter cells, luciferase (One-Glo), 24 h
[28] = qHTS assay for small molecule activators of the human pregnane X receptor (PXR) signaling pathway (AID 720659; call rule not given here)
[29] = qHTS for Inhibitors of the Functional Ribonucleoprotein Complex (vRNP) of Lymphocytic Choriomeningitis Arenaviruses (LCMV): Viability assay - alamar blue signal for LCMV Primary Screen (AID 1347085; calls by dose curve; tested in HEK293 reporter line; also: nearly all actives have a fitted effect of over 80% in size; also: potency is read from the fitted curve at half-maximal effect)
[30] = biological target: Nucleoprotein (Lymphocytic choriomeningitis virus (strain Armstrong)) (UniProt P09992); experiment: qHTS for Inhibitors of the Functional Ribonucleoprotein Complex (vRNP) of Lymphocytic Choriomeningitis Arenaviruses (LCMV): LCMV Primary Screen - GLuc reporter signal (AID 1347086); also: series mostly up to about 57 µM; nearly all actives have a fitted effect of over 70% in size
Sequence of Nucleoprotein (Lymphocytic choriomeningitis virus (strain Armstrong)) (P09992 whole entry, looked up): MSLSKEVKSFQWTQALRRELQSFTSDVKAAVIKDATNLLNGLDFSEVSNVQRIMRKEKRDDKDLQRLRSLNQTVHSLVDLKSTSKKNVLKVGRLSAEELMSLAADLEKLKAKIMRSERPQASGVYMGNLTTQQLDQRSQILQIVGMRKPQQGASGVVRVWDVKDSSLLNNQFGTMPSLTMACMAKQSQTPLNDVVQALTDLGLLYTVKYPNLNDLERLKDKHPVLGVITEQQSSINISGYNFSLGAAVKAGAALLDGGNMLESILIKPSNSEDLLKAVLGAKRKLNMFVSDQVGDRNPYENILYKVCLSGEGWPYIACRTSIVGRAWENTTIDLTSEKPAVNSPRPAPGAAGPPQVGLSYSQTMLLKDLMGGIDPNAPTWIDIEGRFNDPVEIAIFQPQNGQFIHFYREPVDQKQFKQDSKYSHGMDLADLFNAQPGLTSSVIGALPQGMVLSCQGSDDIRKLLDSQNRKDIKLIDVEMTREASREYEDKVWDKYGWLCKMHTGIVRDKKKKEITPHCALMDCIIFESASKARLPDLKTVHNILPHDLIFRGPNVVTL

Sequence of Bile acid receptor (Homo sapiens) (Q96RI1 whole entry, looked up): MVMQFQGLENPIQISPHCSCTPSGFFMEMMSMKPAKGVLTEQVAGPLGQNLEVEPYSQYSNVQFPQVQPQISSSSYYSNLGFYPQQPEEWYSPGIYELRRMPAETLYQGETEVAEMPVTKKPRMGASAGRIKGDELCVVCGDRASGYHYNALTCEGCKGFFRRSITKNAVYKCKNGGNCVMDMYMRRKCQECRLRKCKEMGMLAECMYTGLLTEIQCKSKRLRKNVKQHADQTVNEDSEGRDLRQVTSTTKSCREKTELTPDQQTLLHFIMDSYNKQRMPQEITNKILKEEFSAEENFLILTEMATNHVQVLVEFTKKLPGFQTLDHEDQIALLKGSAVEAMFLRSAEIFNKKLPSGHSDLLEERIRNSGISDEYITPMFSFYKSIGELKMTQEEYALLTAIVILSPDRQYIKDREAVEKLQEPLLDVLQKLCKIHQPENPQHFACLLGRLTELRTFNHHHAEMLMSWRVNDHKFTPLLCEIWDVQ
Sequence of Retinoic acid receptor RXR-alpha (Homo sapiens) (P19793 whole entry, looked up): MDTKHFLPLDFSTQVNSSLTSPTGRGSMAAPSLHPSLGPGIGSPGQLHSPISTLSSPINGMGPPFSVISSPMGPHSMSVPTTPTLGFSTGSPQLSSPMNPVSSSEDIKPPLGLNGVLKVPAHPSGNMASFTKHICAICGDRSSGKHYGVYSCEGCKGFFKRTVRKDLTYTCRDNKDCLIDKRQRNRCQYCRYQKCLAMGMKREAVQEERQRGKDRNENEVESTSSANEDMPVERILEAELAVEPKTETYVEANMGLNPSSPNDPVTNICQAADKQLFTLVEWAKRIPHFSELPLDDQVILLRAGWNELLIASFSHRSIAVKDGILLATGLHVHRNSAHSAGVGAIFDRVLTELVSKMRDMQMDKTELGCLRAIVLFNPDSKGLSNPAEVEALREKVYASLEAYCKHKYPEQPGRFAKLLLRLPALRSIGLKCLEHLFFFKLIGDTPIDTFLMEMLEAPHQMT
Sequence of Androgen receptor (Homo sapiens) (P10275 whole entry, looked up): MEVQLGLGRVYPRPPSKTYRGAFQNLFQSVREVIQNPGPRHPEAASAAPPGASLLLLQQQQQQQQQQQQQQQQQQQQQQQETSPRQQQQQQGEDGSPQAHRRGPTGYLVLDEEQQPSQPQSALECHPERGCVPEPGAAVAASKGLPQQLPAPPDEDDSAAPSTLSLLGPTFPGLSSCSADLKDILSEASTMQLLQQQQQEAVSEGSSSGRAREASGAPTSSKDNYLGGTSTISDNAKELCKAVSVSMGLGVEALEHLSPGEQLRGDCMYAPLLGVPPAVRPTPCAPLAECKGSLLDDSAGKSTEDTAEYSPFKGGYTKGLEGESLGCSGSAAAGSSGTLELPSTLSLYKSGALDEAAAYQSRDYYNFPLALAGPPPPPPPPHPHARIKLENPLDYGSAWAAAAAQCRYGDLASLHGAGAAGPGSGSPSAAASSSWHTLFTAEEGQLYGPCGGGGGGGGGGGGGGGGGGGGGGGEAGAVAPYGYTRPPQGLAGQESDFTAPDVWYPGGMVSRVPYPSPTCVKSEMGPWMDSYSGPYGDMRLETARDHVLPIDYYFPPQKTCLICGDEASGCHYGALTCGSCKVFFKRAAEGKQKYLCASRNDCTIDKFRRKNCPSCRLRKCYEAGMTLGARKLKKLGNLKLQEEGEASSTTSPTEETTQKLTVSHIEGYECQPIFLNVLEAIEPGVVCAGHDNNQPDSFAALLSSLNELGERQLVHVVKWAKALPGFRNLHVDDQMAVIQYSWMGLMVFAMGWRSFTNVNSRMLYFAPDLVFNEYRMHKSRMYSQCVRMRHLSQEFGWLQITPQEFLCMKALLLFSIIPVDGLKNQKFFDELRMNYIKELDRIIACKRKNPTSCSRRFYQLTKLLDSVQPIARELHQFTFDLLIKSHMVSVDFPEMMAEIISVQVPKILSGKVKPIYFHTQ
Sequence of Peroxisome proliferator-activated receptor delta (Homo sapiens) (Q03181 whole entry, looked up): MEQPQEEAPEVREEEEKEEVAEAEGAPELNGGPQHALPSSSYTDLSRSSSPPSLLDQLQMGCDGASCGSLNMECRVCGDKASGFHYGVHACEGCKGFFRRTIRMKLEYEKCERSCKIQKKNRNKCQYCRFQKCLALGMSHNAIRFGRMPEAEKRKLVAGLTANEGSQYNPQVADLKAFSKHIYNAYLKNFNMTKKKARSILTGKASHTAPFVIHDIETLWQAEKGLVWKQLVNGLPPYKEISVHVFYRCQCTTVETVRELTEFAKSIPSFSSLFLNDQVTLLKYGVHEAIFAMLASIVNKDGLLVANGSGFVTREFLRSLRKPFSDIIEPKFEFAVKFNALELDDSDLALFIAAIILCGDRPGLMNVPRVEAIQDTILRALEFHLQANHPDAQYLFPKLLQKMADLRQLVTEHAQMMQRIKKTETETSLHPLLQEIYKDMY
Sequence of Glucocorticoid receptor (Homo sapiens) (P04150 whole entry, looked up): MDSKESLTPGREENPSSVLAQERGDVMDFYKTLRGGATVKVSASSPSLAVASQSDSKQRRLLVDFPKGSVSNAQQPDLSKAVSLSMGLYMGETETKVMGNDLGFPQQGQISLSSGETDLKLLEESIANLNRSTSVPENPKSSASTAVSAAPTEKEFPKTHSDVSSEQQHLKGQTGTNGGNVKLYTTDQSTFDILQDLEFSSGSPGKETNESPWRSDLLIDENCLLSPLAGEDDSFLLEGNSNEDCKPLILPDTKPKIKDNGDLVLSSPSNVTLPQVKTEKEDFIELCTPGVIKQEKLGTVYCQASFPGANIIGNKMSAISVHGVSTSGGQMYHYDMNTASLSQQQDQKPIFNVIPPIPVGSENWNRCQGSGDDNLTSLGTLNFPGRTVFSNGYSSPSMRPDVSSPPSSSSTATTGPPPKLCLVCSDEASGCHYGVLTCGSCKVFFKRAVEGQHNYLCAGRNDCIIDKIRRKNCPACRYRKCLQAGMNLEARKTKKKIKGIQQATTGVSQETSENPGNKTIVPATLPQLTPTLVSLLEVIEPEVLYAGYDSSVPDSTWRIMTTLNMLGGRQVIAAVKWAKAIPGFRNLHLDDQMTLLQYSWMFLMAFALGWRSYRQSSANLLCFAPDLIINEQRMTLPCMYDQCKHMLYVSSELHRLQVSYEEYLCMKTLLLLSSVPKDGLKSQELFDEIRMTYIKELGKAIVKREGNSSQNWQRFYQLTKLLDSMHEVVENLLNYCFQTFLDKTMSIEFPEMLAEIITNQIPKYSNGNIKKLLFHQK
Sequence of Thyroid hormone receptor beta (Homo sapiens) (P10828 whole entry, looked up): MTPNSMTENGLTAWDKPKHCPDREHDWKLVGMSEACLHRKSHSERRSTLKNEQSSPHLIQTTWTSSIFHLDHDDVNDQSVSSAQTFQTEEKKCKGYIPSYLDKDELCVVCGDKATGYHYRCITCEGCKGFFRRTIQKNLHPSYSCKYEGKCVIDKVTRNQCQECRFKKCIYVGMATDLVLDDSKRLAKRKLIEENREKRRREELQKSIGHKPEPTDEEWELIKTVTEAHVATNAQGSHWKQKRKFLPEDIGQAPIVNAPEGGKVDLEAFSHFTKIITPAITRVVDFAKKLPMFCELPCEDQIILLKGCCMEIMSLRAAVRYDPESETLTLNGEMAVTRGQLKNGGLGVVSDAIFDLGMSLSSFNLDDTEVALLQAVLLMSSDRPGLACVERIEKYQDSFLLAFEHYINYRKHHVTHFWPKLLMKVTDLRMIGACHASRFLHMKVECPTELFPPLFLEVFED
Sequence of Peroxisome proliferator-activated receptor gamma (Homo sapiens) (P37231 whole entry, looked up): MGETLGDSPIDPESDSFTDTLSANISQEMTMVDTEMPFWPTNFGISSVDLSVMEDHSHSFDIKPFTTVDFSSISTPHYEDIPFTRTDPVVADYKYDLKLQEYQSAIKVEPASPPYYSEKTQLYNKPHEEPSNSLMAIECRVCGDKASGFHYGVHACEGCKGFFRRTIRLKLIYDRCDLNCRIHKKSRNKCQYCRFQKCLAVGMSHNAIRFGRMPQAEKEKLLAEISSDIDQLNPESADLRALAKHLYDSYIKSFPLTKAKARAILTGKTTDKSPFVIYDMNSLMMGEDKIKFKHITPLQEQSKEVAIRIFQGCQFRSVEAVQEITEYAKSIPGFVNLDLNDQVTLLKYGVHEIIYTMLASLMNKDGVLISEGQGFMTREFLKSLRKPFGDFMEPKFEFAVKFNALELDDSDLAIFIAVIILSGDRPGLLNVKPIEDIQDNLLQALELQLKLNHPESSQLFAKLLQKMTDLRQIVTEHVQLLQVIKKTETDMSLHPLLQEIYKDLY

Question: What does the source list for `CCCCOP(=O)(O)OCCCC`?
Answer: Potency [1]: inactive; activation [2]: -1.97% (inactive); outcome [3]: inactive; Potency [4]: inactive; activation [5]: 1.99% (inactive); activation [6]: -1.37% (inactive); Potency [7]: inactive; Potency [8]: inactive; max response [9]: 24.1%; outcome [10]: inactive; outcome [11]: inactive; max response [12]: -20.1%; outcome [13]: inactive; Potency [14]: inactive; max response [15]: -2.61%; max response [16]: -17.7% (inactive); activity change % (negative = inhibition) [17]: 3.56% (inactive); Potency [18]: inactive; activation [19]: 1.33% (inactive); max response [20]: -1.16% (inactive); Potency [21]: inactive; max response [22]: -8.15% (inactive); max response [23]: -9.76% (inactive); outcome [24]: inactive; Potency [25]: inactive; Potency [26]: inactive; max response [27]: 5.92% (inactive); outcome [28]: inactive

Question: Which Potency [25] does the source give for `COc1cc2c(oc(=O)c3cc(C)cc(OC)c32)c2c(C3OC(C)C(O)C(C)(O)C3O)ccc(O)c12` (stereo not drawn) here?
Answer: inactive

Question: And the Potency [29]?
Answer: inactive

Question: What about the Potency [30] of the same compound?
Answer: inactive

Question: Which Potency [25] does the source give for `C[C@]12CC[C@@H]3c4ccc(O)cc4CC[C@H]3[C@H]1C[C@@H](O)[C@H]2O` here?
Answer: inactive

Question: What about the Potency [29] of the same compound?
Answer: 9.68 µM (active)
